From the supplement of paper PMC10849652
The full data set covers some 8,800 targets. This sample favours those with a hit. About 0.5% of all pairs of compound and target were hits.

Assays:
Test in all cases: log2 fold change, soluble protein after heating vs DMSO (PISA); higher = thermal stabilisation; K562 lysate, 10 uM; active = over 0.2 and 3.5 SD of the protein, either way, in both replicates (recomputed)
[1] = compound: C1=CC=C(C=C1)[C@H](COC2=CC3=C(C=C2)NC(=O)N3)NC(=O)C4=CC=CN(C4=O)CC5=CC(=C(C=C5)F)F
Method in brief: (§1)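 K562 pellets were dounce-homogenised in PBS pH 7.4 with 1 mM MgCl2, and the crude extract at 1 mg/mL protein was treated with 10 μM compound for 30 min. Aliquots were heated for 3 min across 48°C-58°C, pooled, and brought to 0.5% NP-40 at 4°C; soluble protein was the supernatant after 21,000xg for 90 min. Soluble protein was quantified by TMTpro 16plex LC-MS/MS with channel sums equalised, and reported as log2 fold change in thermal stability against DMSO controls, with values from duplicates.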

[2] = compound: CC1=C(SC2=C1C(=N[C@H](C3=NN=C(N32)C)CC(=O)N)C4=CC=C(C=C4)Cl)C
Method in brief: as §1

[3] = compound: CC1=C2C(=CC=C1)N=C(N(C2=O)C3=CC=CC=C3C)CN4C=NC5=C(N=CN=C54)N
Method in brief: as §1

[4] = compound: Cc1sc2c(c1C)C(c1ccc(Cl)cc1)=N[C@@H](CC(=O)OC(C)(C)C)c1nnc(C)n1-2
Method in brief: as §1

[5] = compound: c1ccc([C@@H]2C[C@H]2NC2CCNCC2)cc1
Method in brief: as §1

Measured: log2 fold change

MON2 isoform 5 (UniProt Q7Z3U7)
inactive: [1] -0.014 | [2] 0.006 | [3] 0.005 | [4] 0.009 | [5] -0.013

METTL7A (UniProt Q9H8H3)
inactive: [1] 0.069 | [2] -0.059 | [3] -0.078 | [4] -0.008 | [5] -0.074

MAP3K4 (UniProt Q9Y6R4)
inactive: [1] 0.012 | [2] -0.079 | [3] -0.001 | [4] -0.03 | [5] -0.008

MGST1 (UniProt P10620)
inactive: [1] -0.08 | [2] 0.005 | [3] 0 | [4] -0.056 | [5] 0.022

MED12 isoform 2 (UniProt Q93074)
Chain of UniProt Q93074 (Q93074 whole entry, looked up): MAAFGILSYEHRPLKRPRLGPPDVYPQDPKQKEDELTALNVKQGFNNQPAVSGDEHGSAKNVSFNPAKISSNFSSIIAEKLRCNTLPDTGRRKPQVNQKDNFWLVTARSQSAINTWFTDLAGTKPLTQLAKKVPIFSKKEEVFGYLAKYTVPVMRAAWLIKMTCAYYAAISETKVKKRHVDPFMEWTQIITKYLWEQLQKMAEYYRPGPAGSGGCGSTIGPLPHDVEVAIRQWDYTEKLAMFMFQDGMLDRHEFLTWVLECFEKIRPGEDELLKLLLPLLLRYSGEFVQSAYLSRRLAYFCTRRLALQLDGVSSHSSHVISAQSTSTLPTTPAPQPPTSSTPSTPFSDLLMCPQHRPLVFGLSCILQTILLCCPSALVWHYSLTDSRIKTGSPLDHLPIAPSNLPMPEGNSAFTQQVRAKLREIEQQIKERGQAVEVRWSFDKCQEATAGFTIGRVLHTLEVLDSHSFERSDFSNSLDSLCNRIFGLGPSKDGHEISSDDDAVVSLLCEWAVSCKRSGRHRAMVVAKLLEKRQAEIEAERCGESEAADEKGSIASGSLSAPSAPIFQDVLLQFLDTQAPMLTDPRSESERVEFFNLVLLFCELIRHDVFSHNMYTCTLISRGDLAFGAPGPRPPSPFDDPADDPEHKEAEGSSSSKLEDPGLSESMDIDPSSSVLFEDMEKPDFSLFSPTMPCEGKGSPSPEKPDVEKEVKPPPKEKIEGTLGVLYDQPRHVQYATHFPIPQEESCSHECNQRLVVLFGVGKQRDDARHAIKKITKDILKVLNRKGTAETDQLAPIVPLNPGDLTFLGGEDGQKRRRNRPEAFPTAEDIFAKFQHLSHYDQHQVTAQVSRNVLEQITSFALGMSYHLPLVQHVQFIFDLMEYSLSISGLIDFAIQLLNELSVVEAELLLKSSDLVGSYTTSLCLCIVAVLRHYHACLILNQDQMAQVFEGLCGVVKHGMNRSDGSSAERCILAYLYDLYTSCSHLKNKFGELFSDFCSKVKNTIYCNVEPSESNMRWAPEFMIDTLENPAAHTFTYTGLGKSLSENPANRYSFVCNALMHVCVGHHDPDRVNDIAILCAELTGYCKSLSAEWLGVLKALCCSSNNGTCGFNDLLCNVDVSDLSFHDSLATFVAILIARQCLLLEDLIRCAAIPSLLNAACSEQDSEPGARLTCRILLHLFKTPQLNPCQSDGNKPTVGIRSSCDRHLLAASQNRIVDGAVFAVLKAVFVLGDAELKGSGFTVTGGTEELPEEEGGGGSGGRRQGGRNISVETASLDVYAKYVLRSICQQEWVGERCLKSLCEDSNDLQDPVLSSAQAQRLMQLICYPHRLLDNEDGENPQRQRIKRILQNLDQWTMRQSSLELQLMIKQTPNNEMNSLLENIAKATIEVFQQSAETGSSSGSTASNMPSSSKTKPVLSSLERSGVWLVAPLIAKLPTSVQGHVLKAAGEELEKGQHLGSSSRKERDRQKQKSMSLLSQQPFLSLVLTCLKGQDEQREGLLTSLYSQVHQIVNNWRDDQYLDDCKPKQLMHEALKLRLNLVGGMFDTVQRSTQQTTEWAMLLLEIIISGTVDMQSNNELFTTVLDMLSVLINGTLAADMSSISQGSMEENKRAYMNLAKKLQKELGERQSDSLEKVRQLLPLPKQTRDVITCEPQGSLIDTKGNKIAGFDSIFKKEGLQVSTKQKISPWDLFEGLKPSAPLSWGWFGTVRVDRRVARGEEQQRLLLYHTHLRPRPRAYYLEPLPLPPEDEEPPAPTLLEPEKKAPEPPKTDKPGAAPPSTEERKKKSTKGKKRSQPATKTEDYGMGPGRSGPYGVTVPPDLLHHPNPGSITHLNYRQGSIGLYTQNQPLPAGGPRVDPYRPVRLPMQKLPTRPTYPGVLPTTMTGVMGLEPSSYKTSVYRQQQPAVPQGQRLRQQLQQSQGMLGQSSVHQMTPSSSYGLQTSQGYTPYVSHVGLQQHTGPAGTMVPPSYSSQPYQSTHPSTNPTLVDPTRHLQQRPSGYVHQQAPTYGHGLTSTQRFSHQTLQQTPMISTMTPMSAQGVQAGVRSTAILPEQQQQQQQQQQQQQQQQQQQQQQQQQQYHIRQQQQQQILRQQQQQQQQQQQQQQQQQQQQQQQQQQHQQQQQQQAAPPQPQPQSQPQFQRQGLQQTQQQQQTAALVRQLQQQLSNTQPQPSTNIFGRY
inactive: [1] 0.013 | [2] -0.024 | [3] -0.019 | [4] 0.042 | [5] 0.031

MAP2K2 (UniProt P36507)
inactive: [1] -0.04 | [2] 0.022 | [3] -0.047 | [4] -0.068 | [5] 0.064

MAP2K1 (UniProt Q02750)
inactive: [1] -0.012 | [2] 0.016 | [3] -0.047 | [4] -0.048 | [5] 0.081

KIF15 (UniProt Q9NS87)
inactive: [1] -0.008 | [2] -0.003 | [3] 0.021 | [4] -0.02 | [5] 0.013

MIF (UniProt P14174)
inactive: [1] 0.046 | [2] 0.022 | [3] -0.043 | [4] -0.013 | [5] -0.09

LSS (UniProt P48449)
inactive: [1] 0.016 | [2] -0.083 | [3] 0.014 | [4] -0.012 | [5] -0.007

MICB, A0A140T979
inactive: [1] 0.028 | [2] -0.012 | [3] -0.003 | [4] 0.026 | [5] 0.019

KLC4 isoform 3 (UniProt Q9NSK0)
inactive: [1] 0.011 | [2] 0.004 | [3] -0.003 | [4] 0.01 | [5] 0.014

LBR (UniProt Q14739)
Chain of UniProt Q14739 (Q14739 whole entry, looked up): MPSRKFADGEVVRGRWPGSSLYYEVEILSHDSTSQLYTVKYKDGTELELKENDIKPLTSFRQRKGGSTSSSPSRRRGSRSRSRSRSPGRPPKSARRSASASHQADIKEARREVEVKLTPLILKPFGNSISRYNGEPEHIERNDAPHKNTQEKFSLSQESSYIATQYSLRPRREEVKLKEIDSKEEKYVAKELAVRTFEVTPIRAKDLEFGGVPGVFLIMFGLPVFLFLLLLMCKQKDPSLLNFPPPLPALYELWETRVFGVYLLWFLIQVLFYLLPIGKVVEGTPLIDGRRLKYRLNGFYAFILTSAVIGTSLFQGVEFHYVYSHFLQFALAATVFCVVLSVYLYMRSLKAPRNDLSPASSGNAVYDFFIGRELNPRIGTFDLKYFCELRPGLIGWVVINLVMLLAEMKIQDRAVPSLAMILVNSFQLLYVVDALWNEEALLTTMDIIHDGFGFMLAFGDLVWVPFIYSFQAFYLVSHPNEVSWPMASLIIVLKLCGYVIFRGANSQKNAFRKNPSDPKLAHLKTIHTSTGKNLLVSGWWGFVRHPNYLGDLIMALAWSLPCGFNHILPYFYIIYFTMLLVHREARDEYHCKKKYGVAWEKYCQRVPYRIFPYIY
inactive: [1] -0.018 | [2] 0.045 | [3] 0.04 | [4] 0.007 | [5] 0.117

MACO1 (UniProt Q8N5G2)
inactive: [1] -0.039 | [2] -0.044 | [3] 0.125 | [4] -0.04 | [5] 0.092

LTN1 isoform 3 (UniProt O94822)
inactive: [1] -0.059 | [2] 0 | [3] 0.027 | [4] -0.025 | [5] 0.04

MED16 (UniProt Q9Y2X0)
Chain of UniProt Q9Y2X0 (Q9Y2X0 whole entry, looked up): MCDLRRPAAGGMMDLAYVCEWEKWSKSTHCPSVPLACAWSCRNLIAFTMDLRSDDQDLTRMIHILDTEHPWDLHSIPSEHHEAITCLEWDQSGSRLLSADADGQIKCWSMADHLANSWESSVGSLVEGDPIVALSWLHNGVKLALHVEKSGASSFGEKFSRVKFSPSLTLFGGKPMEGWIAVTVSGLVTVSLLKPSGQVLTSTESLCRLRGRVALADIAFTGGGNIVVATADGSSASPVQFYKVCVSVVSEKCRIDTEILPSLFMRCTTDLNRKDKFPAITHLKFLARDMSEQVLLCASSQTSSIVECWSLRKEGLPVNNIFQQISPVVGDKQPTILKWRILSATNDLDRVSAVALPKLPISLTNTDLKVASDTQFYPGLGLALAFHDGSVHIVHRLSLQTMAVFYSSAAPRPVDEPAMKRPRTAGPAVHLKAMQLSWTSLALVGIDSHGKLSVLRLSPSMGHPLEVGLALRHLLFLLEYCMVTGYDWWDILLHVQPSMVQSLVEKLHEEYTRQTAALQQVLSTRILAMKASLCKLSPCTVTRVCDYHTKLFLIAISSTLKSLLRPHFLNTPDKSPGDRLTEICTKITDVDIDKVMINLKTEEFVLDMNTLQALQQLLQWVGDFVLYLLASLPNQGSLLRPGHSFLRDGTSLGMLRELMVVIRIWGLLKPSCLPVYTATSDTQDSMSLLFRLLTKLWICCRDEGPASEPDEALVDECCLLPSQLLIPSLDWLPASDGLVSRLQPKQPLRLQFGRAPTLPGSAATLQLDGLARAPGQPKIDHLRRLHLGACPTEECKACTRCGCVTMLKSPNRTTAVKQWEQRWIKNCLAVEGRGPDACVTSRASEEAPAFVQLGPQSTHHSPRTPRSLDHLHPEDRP
inactive: [1] 0.019 | [2] 0.022 | [3] 0.029 | [4] 0.001 | [5] 0.087

MAP2K5 (UniProt Q13163)
inactive: [1] -0.046 | [2] 0.155 | [3] -0.045 | [4] -0.407 | [5] -0.02

KIF22 (UniProt Q14807)
inactive: [1] 0.047 | [2] 0.077 | [3] 0.014 | [4] -0.159 | [5] -0.198

MAP2K3 isoform 3 (UniProt P46734)
inactive: [1] 0.035 | [2] -0.021 | [3] -0.024 | [4] 0.043 | [5] -0.006

MAP4 (UniProt E7EVA0)
inactive: [1] -0.024 | [2] -0.002 | [3] 0.037 | [4] -0.018 | [5] -0.041

MAPKAPK3 (UniProt Q16644)
inactive: [1] 0.03 | [2] -0.031 | [3] -0.005 | [4] 0.009 | [5] 0.019

MED14 (UniProt O60244)
inactive: [1] -0.037 | [2] 0.035 | [3] 0.034 | [4] -0.029 | [5] 0

LRRC7 (UniProt Q96NW7)
inactive: [1] -0.001 | [2] -0.047 | [3] -0.309 | [4] 0 | [5] -0.001

MAD2L1BP isoform 3 (UniProt Q15013)
inactive: [1] 0.003 | [2] 0.005 | [3] -0.013 | [4] -0.01 | [5] -0.006

LRRC40 (UniProt Q9H9A6)
inactive: [1] 0.001 | [2] 0.003 | [3] 0.003 | [4] 0.012 | [5] 0.034

LRWD1 (UniProt Q9UFC0)
Chain of UniProt Q9UFC0 (Q9UFC0 whole entry, looked up): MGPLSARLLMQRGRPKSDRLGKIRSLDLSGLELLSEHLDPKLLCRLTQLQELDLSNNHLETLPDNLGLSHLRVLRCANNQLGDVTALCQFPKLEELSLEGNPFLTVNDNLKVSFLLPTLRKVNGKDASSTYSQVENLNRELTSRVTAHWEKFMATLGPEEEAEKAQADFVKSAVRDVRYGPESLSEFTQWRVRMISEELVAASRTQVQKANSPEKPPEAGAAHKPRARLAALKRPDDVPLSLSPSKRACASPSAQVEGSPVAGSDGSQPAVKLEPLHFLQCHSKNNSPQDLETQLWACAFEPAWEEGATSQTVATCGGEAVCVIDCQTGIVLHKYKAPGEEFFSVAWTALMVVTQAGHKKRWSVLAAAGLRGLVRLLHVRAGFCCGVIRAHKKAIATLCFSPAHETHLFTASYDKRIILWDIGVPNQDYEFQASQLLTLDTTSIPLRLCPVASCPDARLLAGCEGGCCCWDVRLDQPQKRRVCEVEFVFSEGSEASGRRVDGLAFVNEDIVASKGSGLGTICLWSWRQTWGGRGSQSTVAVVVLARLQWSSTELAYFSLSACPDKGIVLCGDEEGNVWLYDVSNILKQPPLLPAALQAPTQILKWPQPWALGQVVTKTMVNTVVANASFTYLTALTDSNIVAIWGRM
inactive: [1] -0.027 | [2] 0.044 | [3] -0.012 | [4] 0.023 | [5] 0.039

MECR (UniProt Q9BV79)
inactive: [1] -0.001 | [2] 0.013 | [3] 0.047 | [4] -0.048 | [5] 0.005

MRPL10 isoform 2 (UniProt Q7Z7H8)
inactive: [1] -0.053 | [2] 0.097 | [3] 0.023 | [4] -0.026 | [5] 0.016

MAPK12 (UniProt P53778)
inactive: [1] 0.029 | [2] 0.068 | [3] -0.015 | [4] -0.002 | [5] 0.307

MARK1 (UniProt Q9P0L2)
Chain of UniProt Q9P0L2 (Q9P0L2 whole entry, looked up): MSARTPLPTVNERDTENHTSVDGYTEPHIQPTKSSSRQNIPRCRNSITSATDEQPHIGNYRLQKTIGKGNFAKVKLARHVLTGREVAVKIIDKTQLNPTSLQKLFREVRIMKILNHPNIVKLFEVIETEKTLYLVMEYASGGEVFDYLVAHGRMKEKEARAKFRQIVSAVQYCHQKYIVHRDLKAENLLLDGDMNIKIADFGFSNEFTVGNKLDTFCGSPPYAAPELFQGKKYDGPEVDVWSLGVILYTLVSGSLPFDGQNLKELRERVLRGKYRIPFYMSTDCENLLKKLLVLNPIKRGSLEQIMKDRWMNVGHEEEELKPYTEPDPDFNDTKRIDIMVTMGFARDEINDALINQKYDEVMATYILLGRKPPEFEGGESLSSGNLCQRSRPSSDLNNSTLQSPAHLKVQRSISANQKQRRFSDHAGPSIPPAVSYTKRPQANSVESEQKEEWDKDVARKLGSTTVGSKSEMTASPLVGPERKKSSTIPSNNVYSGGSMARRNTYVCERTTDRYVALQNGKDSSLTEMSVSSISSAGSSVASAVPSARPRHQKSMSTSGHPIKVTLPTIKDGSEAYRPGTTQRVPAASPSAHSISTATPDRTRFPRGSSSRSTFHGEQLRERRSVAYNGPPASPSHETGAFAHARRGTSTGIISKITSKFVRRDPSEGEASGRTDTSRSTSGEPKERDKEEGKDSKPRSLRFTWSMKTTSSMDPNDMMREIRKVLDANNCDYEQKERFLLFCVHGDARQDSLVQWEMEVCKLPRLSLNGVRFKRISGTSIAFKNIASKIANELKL
inactive: [1] -0.034 | [2] 0.036 | [3] 0.019 | [4] -0.006 | [5] 0.116

KIF2C (UniProt Q99661)
inactive: [1] -0.022 | [2] -0.023 | [3] -0.009 | [4] 0.052 | [5] 0.032

MEGF8 (UniProt Q7Z7M0)
inactive: [1] 0.023 | [2] -0.022 | [4] 0.116 | [5] 0.1

LYN isoform 2 (UniProt P07948)
inactive: [4] 0.043 | [5] 0.102

LEPROT (UniProt O15243)
inactive: [1] 0.049 | [2] -0.009 | [5] -0.161
